Reference: PubChem BioAssay (Tox21)
Records with an inconclusive call do not appear. Entries that show only a call come without a potency. The source made the active and inactive calls. Unless noted, calls follow the shape of the dose curve; as a rule, active = well fitted curve in the direction sought with a large enough effect in the repeat runs; inconclusive = weak or mixed curves; inactive = no such curve, though single readings can be large; an effect the other way counts as inactive or inconclusive.

Legend:
[1] = qHTS assay to identify small molecule antagonists of the thyroid receptor (TR) signaling pathway - cell viability counter screen (AID 743064); also: nearly all actives have a fitted effect of over 50% in size; also: potency is read from the fitted curve at half-maximal effect
Summary of the method: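 In rat pituitary GH3.TRE-Luc reporter cells co-exposed to compound and 1 nM T3 for 23.5 h, cytotoxicity was assessed with CellTiter-Fluor in the same wells, read by fluorescence.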

[2] = qHTS assay to identify small molecule antagonists of the thyroid receptor (TR) signaling pathway (AID 743065); also: nearly all actives have a fitted effect of over 55% in size; also: potency is read from the fitted curve at half-maximal effect
Summary of the method: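 GH3.TRE-Luc rat pituitary cells (two TREs driving luciferase) were dosed with compound, then stimulated with 1 nM T3 (final) for 23.5 h at 37 C. ONE-Glo luminescence was the read-out, with CellTiter-Fluor fluorescence as the cytotoxicity counter-screen.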

[3] = system: thyroid hormone receptor (rat, GH3 cells); assay: qHTS assay to identify small molecule agonists of the thyroid receptor (TR) signaling pathway (AID 743066; calls by dose curve)
[4] = molecular target: Estrogen receptor (Homo sapiens) (UniProt P03372); assay: qHTS assay to identify small molecule antagonists of the estrogen receptor alpha (ER-alpha) signaling pathway (AID 743069; active = well fitted curve in the direction sought with a large enough effect in the signal ratio in the repeat runs, not every such curve was filed as active; the % refers to the signal ratio)
Sequence of Estrogen receptor (Homo sapiens) (P03372 whole entry, looked up): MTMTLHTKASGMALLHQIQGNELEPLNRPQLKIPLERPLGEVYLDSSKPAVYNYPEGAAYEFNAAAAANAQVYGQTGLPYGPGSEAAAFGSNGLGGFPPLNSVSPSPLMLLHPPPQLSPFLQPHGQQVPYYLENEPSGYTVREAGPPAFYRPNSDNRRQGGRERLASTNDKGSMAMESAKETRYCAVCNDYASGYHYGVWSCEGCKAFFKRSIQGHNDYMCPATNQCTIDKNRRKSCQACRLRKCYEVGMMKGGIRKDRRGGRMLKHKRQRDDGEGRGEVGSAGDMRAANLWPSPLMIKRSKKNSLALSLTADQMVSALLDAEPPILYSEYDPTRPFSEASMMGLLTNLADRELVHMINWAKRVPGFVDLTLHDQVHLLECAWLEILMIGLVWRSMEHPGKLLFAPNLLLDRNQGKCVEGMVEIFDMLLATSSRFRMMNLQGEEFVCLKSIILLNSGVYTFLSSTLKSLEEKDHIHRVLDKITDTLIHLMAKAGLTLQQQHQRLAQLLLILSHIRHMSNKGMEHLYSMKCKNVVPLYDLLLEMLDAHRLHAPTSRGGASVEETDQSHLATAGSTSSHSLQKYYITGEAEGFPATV
Summary of the method: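 Beta-lactamase FRET fluorescence is read after 2 hr at room temperature with LiveBLAzer B/G substrate. Before that, ER-alpha-bla HEK293 cells sit 4 hr after plating, then receive compound plus 17beta-estradiol and incubate 18 hr at 37C.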

[5] = qHTS assay to identify small molecule antagonists of the estrogen receptor alpha (ER-alpha) signaling pathway - cell viability counter screen (AID 743074; calls by dose curve;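 also: HEK293 cells carrying ER-alpha-UAS-bla reporter stimulated with 17beta-estradiol; nearly all actives have a fitted effect of over 45% in size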)
[6] = molecular target: Estrogen receptor (Homo sapiens) (UniProt P03372); assay: qHTS assay to identify small molecule agonists of the estrogen receptor alpha (ER-alpha) signaling pathway (AID 743075; calls by dose curve;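 also: HEK293 GripTite cells with ER-alpha and UAS-driven beta-lactamase reporter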)
[7] = molecular target: Estrogen receptor (Homo sapiens) (UniProt P03372); assay: qHTS assay to identify small molecule agonists of the estrogen receptor alpha (ER-alpha) signaling pathway using the BG1 cell line (AID 743079); also: nearly all actives have a fitted effect of over 20% in size
[8] = qHTS assay to identify small molecule antagonists of the estrogen receptor alpha (ER-alpha) signaling pathway using the BG1 cell line (AID 743080; calls by dose curve;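 also: BG1 cells stimulated with 17beta-estradiol alongside compound; series mostly up to about 70 µM; nearly all actives have a fitted effect of over 25% in size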)
Summary of the method: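 After 5 days in phenol-red-free 10% charcoal-stripped FBS medium, BG1-Luc-4E2 cells were seeded, left 24 h at 37 C, co-treated with compounds and 17beta-estradiol for 21.5 h, then assayed for viability and luciferase.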

[9] = qHTS assay to identify small molecule antagonists of the estrogen receptor alpha (ER-alpha) signaling pathway using the BG1 cell line - cell viability counter screen (AID 743081);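 also: compound given together with 17beta-estradiol as the ER stimulus; series mostly up to about 70 µM; nearly all actives have a fitted effect of over 45% in size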
Aromatase (Homo sapiens) = Aromatase (Homo sapiens) (UniProt P11511); assay: qHTS assay to identify aromatase inhibitors (AID 743083); also: series mostly up to about 70 µM; nearly all actives have a fitted effect of over 55% in size
Sequence of Aromatase (Homo sapiens) (P11511 whole entry, looked up): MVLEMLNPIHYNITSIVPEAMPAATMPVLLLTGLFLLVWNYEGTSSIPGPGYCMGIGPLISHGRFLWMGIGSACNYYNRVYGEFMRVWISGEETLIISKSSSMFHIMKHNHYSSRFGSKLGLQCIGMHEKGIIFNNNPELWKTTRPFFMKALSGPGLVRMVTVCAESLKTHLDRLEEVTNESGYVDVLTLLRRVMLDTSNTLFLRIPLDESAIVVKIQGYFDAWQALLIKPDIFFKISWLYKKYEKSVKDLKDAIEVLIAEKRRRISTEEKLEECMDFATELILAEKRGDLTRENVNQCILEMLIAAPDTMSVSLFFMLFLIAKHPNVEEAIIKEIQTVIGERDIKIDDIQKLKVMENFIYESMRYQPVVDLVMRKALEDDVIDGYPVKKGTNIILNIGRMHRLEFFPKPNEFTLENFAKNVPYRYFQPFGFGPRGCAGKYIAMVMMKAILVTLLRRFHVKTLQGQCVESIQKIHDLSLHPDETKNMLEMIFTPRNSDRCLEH

[10] = qHTS assay to identify aromatase inhibitors - cell viability counter screen (AID 743084);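 also: cells stimulated with testosterone during compound exposure; nearly all actives have a fitted effect of over 55% in size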
[11] = qHTS assay to identify small molecule that activate the aryl hydrocarbon receptor (AhR) signaling pathway - cell viability counter screen (AID 743086);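 also: HepG2 liver cells carrying the AhR DRE luciferase reporter; series mostly up to about 70 µM; nearly all actives have a fitted effect of over 45% in size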
Summary of the method: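 HepG2-AhR-luc (HG2L7.5c1) cells, 4000/well, treated 24 h at 37 C with compound; viability measured as CellTiter-Fluor fluorescence after 30 min in the same wells as the luciferase read.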

[12] = molecular target: Peroxisome proliferator-activated receptor gamma (Homo sapiens) (UniProt P37231); assay: qHTS assay to identify small molecule agonists of the peroxisome proliferator-activated receptor gamma (PPARg) signaling pathway (AID 743094; active = well fitted activation curve with a large enough effect in the signal ratio in the repeat runs, not every such curve was filed as active; the % refers to the signal ratio)
Sequence of Peroxisome proliferator-activated receptor gamma (Homo sapiens) (P37231 whole entry, looked up): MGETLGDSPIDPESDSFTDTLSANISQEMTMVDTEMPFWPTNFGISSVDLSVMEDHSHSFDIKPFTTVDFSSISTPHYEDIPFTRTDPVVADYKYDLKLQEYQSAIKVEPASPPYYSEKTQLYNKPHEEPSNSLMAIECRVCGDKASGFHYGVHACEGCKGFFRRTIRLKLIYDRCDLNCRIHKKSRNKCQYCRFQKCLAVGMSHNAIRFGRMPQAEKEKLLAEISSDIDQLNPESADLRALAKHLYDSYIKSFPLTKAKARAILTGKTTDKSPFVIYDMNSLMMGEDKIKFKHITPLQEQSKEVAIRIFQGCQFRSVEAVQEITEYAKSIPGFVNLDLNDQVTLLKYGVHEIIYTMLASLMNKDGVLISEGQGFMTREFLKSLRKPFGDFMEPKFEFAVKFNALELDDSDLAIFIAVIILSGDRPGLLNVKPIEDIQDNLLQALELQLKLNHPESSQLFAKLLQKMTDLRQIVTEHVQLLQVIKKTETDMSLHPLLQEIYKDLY
Summary of the method: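 Fluorescence-based beta-lactamase readout in HEK293H PPARg UAS-bla cells after 17 h compound exposure (37C) and 1 h B/G FRET substrate incubation at room temperature.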

[13] = molecular target: Peroxisome proliferator-activated receptor gamma (Homo sapiens) (UniProt P37231); assay: qHTS assay to identify small molecule antagonists of the peroxisome proliferator-activated receptor gamma (PPARg) signaling pathway (AID 743191; calls by dose curve; also: series mostly up to about 63 µM; nearly all actives have a fitted effect of over 30% in size)
Summary of the method: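 GeneBLAzer PPARg UAS-bla HEK293H cells, 5 h post-plating, exposed to compounds 17 h at 37C. LiveBLAzer B/G FRET substrate added for 1 h at room temperature; beta-lactamase reporter read by fluorescence intensity.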

[14] = qHTS assay to identify small molecule antagonists of the peroxisome proliferator-activated receptor gamma (PPARg) signaling pathway - cell viability counter screen (AID 743194); also: nearly all actives have a fitted effect of over 55% in size
Summary of the method: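 Cytotoxicity counter screen in PPARg-bla HEK293H cells, same wells as reporter assay. Compounds plus 50 nM rosiglitazone (final) for 17 h at 37 C, then viability read by CellTiter-Glo luminescence.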

[15] = qHTS assay for small molecule agonists of the antioxidant response element (ARE) signaling pathway (AID 743202; active = well fitted activation curve with a large enough effect in the signal ratio in the repeat runs, not every such curve was filed as active; the % refers to the signal ratio)
Summary of the method: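 HepG2 ARE-bla reporter line, 2,000 cells/well; 5 h preincubation 37 C/5% CO2; compound (DMSO) 16 h 37 C; B/G FRET substrate 2 h RT; fluorescence intensity.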

[16] = qHTS assay for small molecule agonists of the antioxidant response element (ARE) signaling pathway - cell viability counter screen (AID 743203; calls by dose curve; also: nearly all actives have a fitted effect of over 55% in size)
Summary of the method: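 Parallel cytotoxicity read-out for the ARE-bla screen: HepG2 reporter cells, 16 hrs with compounds, then CellTiter-Glo luminescence.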

[17] = qHTS assay for small molecule activators of the heat shock response signaling pathway - cell viability counter screen (AID 743209); also: nearly all actives have a fitted effect of over 50% in size
Summary of the method: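 To flag cytotoxic compounds, HSE-bla HeLa cells plated at 1500 cells/well were dosed for 5 h at 37 C, followed by the reporter FRET read and then CellTiter-Glo, with luminescence recorded 30 min after reagent addition.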

[18] = qHTS assay for small molecule activators of the heat shock response signaling pathway (AID 743210; active = well fitted activation curve with a large enough effect in the signal ratio in the repeat runs, with a control signal flat, not every such curve was filed as active; the % refers to the signal ratio;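 also: HeLa cells with beta-lactamase reporter driven by heat shock elements; series mostly up to about 63 µM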)
Summary of the method: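 Beta-lactamase reporter read-out: FRET substrate fluorescence after 2.5 h at RT, following 5 h compound treatment at 37 C of HeLa cells carrying HSE-driven bla reporter; quantitative HTS format.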

[19] = molecular target: Aryl hydrocarbon receptor (Homo sapiens) (UniProt P35869); assay: qHTS assay to identify small molecule that activate the aryl hydrocarbon receptor (AhR) signaling pathway (AID 743085);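 also: HG2L7.5c1 human HepG2 liver cells with stably integrated DRE-driven firefly reporter; series mostly up to about 70 µM; nearly all actives have a fitted effect of over 15% in size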
Sequence of Aryl hydrocarbon receptor (Homo sapiens) (P35869 whole entry, looked up): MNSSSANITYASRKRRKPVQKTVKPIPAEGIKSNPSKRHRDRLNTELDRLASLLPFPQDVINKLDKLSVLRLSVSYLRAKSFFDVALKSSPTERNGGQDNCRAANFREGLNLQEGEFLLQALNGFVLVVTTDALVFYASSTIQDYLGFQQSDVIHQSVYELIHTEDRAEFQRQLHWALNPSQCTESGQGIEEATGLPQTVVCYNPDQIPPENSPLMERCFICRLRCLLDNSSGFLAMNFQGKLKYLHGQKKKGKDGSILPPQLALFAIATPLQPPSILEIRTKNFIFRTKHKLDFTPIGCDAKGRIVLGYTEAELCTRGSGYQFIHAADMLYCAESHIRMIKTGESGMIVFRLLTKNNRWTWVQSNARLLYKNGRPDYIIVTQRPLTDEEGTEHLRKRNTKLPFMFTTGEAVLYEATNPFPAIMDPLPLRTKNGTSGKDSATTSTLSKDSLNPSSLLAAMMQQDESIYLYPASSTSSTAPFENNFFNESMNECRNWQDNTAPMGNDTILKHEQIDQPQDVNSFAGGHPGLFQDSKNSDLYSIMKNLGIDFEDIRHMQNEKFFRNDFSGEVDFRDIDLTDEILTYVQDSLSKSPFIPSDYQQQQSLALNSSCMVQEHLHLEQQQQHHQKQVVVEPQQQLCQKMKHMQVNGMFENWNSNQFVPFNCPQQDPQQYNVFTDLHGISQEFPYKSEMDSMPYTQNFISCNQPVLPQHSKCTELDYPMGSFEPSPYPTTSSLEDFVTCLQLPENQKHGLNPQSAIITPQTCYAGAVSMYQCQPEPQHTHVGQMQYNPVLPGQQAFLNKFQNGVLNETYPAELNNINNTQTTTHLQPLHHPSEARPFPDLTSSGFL
Summary of the method: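 AhR agonist activity is inferred from enhanced light output of a DRE-controlled firefly luciferase reporter in HepG2 cells, measured with ONE-Glo following 24 h treatment at 37C.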

Compound	Potency [1]	Potency [2]	Potency [3]	Potency [4]	outcome [5]	Potency [6]	Potency [7]	Potency [8]	outcome [9]	Potency (Aromatase (Homo sapiens))	Potency [10]	Potency [11]	outcome [12]	outcome [13]	Potency [14]	Potency [15]	outcome [16]	outcome [17]	outcome [18]	Potency [19]
CC(=O)CCc1ccc(O)cc1	inactive	inactive	inactive	inactive	inactive	inactive	inactive	inactive	inactive	inactive	inactive	inactive	inactive	inactive	inactive	inactive	inactive	inactive	inactive	–
CCCCCCCCCCC1CO1 (centres undefined)	inactive	inactive	inactive	–	inactive	–	–	–	inactive	inactive	inactive	inactive	–	inactive	–	–	inactive	inactive	inactive	inactive
C=C(C)C(=O)OCCCCCCCCCCCCCCCCCC	inactive	inactive	inactive	inactive	–	inactive	–	inactive	inactive	inactive	inactive	–	inactive	–	–	inactive	–	inactive	inactive	inactive
COc1cccc(OC)c1	inactive	inactive	inactive	–	inactive	–	–	–	inactive	inactive	inactive	inactive	inactive	–	inactive	inactive	inactive	inactive	inactive	inactive
CCCCCCCCC=O	inactive	inactive	inactive	–	inactive	–	inactive	–	inactive	–	–	inactive	–	–	–	inactive	inactive	inactive	inactive	–
c1ccc(CCCc2ccccn2)cc1	inactive	inactive	inactive	inactive	inactive	inactive	–	–	inactive	inactive	inactive	inactive	inactive	–	inactive	–	inactive	inactive	inactive	–
COC(=O)CCCC(=O)O	inactive	inactive	inactive	–	inactive	inactive	inactive	inactive	inactive	inactive	inactive	inactive	inactive	inactive	inactive	–	inactive	inactive	inactive	inactive
OCC(O)[C@@H](O)[C@H](O)[C@H](O)CO[C@H]1O[C@H](CO)[C@@H](O)[C@H](O)[C@H]1O (some centres undefined)	inactive	inactive	inactive	–	inactive	–	–	–	inactive	inactive	inactive	inactive	inactive	–	inactive	inactive	inactive	inactive	inactive	inactive
OC[C@H]1O[C@@H]2O[C@H]3[C@H](O)[C@@H](O)[C@@H](O[C@H]4[C@H](O)[C@@H](O)[C@@H](O[C@H]5[C@H](O)[C@@H](O)[C@@H](O[C@H]6[C@H](O)[C@@H](O)[C@@H](O[C@H]7[C@H](O)[C@@H](O)[C@@H](O[C@H]8[C@H](O)[C@@H](O)[C@@H](O[C@H]9[C@H](O)[C@@H](O)[C@@H](O[C@H]1[C@H](O)[C@H]2O)O[C@@H]9CO)O[C@@H]8CO)O[C@@H]7CO)O[C@@H]6CO)O[C@@H]5CO)O[C@@H]4CO)O[C@@H]3CO	inactive	inactive	inactive	–	inactive	–	–	–	inactive	inactive	inactive	inactive	inactive	–	inactive	inactive	inactive	inactive	inactive	inactive
C/C=C1\C(=O)C[C@H]2[C@@H]3CCC4=CC(=O)CC[C@]4(C)[C@H]3CC[C@]12C	inactive	30 µM (active)	inactive	–	inactive	inactive	–	inactive	inactive	inactive	inactive	inactive	–	–	inactive	–	inactive	inactive	inactive	inactive
C#CC(O)CCCCC (centres undefined)	inactive	inactive	inactive	–	inactive	–	–	–	inactive	inactive	inactive	inactive	inactive	–	–	inactive	inactive	inactive	inactive	inactive
Cc1c(C)n(CCN(C)C)c2ccc(C(=O)OCCN(C)C)cc12	26.6 µM (active)	21.1 µM (active)	inactive	inactive	inactive	inactive	–	–	–	inactive	inactive	–	inactive	inactive	–	–	inactive	inactive	inactive	–
OCCCCCCO	inactive	inactive	inactive	–	inactive	–	–	–	inactive	inactive	inactive	inactive	inactive	inactive	inactive	inactive	inactive	inactive	inactive	inactive
CC1=CC(=O)CCC1	inactive	inactive	inactive	–	inactive	–	–	–	inactive	inactive	inactive	inactive	inactive	inactive	inactive	inactive	inactive	inactive	inactive	inactive
CCC(C)OC(=O)N1CCCCC1CCO (centres undefined)	inactive	inactive	inactive	–	inactive	–	–	–	inactive	inactive	inactive	inactive	inactive	–	inactive	inactive	inactive	inactive	inactive	inactive
